Source: the antibiotic and cytotoxicity screens of Wong et al. (2023)
The whole screen tested about 39,000 compounds, of which about 1,500 (3.8%) were called active. This excerpt belongs to a sample that is enriched for actives.

system: HSkMC (human skeletal muscle cells); assay: cytotoxicity call (relative viability < 0.9); details: 10 µM

SMILES | cytotoxicity call
C[C@@H]1CCCCO[C@@H](CN(C)C(=O)Nc2cccc3ccccc23)[C@@H](C)CN([C@H](C)CO)C(=O)c2cc(NC(=O)Nc3ccc(C(F)(F)F)cc3)ccc2O1 | active
O=C(C[C@@H]1C[C@H]2c3cc(NC(=O)C4CCOCC4)ccc3O[C@H]2[C@@H](CO)O1)NCc1cc(F)ccc1F | inactive
C[C@@H]1CN([C@H](C)CO)C(=O)c2cccc(NC(=O)c3nc4ccccc4s3)c2O[C@@H]1CN(C)C(=O)Nc1cccc2ccccc12 | inactive
C[C@H]1CCCCO[C@H](CN(C)Cc2ccc3c(c2)OCO3)[C@@H](C)CN([C@@H](C)CO)C(=O)c2cc(NC(=O)Nc3ccc(C(F)(F)F)cc3)ccc2O1 | active
C[C@@H]1CN([C@@H](C)CO)S(=O)(=O)c2ccc(C#Cc3ccc(F)cc3)cc2O[C@@H]1CN(C)S(C)(=O)=O | inactive
CC(C)NC(=O)N(C)C[C@@H]1Oc2ccc(NC(=O)Nc3ccc4c(c3)OCO4)cc2C(=O)N([C@@H](C)CO)C[C@H]1C | inactive
O=C(C[C@@H]1CC[C@H](NC(=O)Nc2ccc3c(c2)OCO3)[C@H](CO)O1)NCCCN1CCOCC1 | inactive
COc1cccc(C#Cc2ccc([C@H]3[C@H]4CN(S(=O)(=O)c5ccccc5C)CC(=O)N4[C@H]3CO)cc2)c1 | inactive
Cc1cc(OCc2nnc(SC3CCCC3)n2-c2cccnc2)ccc1-c1ccc(S(C)(=O)=O)cc1 | active
CCOC(=O)[C@H]1C/C=C/C[C@H](C(=O)OCC)C(=O)O[C@H]2[C@@H](OC)O[C@H](CO)[C@@H](OC(=O)c3c(OC)cccc3OC)[C@@H]2OC1=O | inactive
COc1ccccc1S(=O)(=O)N[C@H]1C=C[C@H](CC(=O)N2CCN(C)CC2)O[C@@H]1CO | inactive
Cc1ccc(S(=O)(=O)N(C)C[C@@H]2Oc3ccc(NS(C)(=O)=O)cc3C(=O)N([C@@H](C)CO)C[C@@H]2C)cc1 | inactive
O=C1OCc2cc(-n3cnnn3)ccc21 | inactive
C[C@@H]1CN([C@H](C)CO)C(=O)c2cc(NC(=O)Nc3cccc4ccccc34)ccc2O[C@@H]1CN(C)Cc1ccc(-c2ccccc2)cc1 | inactive
C[C@H](CO)N1C[C@H](C)[C@H](CN(C)C(=O)Nc2ccc(F)cc2)OCCCC[C@H](C)Oc2ccc(NC(=O)Cc3ccccc3)cc2C1=O | inactive
C[C@@H]1CN([C@H](C)CO)C(=O)c2cccc(NC(=O)Nc3ccc(C(F)(F)F)cc3)c2O[C@H]1CN(C)CC1CCCCC1 | active
CC(C)NC(=O)Nc1ccc2c(c1)C(=O)N([C@H](C)CO)C[C@H](C)[C@H](CN(C)C(=O)Nc1cccc3ccccc13)OCCCC[C@H](C)O2 | inactive
O=C(C[C@H]1CC[C@@H]2[C@H](COC[C@@H](O)CN2C(=O)c2cccnc2)O1)NCC1CC1 | inactive
CC(C)[C@H]1C(=O)N[C@@H](CCCNC(=N)N)C(=O)NCC(=O)N[C@@H](CC(=O)O)C(=O)N[C@H](Cc2ccccc2)C(=O)N1C | inactive
C[C@@H]1CN([C@H](C)CO)C(=O)Cc2cc(NC(=O)NC3CCCCC3)ccc2O[C@@H]1CN(C)Cc1ccc(Cl)c(Cl)c1 | active
C[C@@H]1CN([C@H](C)CO)C(=O)c2cc(NC(=O)Nc3ccc(C(F)(F)F)cc3)ccc2O[C@@H]1CN(C)CC1CCCCC1 | active
C=CC[C@@H](CC(=O)N[C@H](CO)Cc1ccccc1)C(=O)N[C@@H](COC(=O)[C@@H](CC=C)NC(=O)OCC1c2ccccc2-c2ccccc21)Cc1c[nH]c2ccccc12 | active
COCC(=O)N1[C@@H]2c3ccc(C4=CCCCC4)c(=O)n3C[C@@H]2[C@@H](CO)[C@@H]1C(=O)N1CCN(C)CC1 | inactive

SMILES | cytotoxicity call
CCOC(=O)c1cc2c(c(-c3cccc(-c4cccc(F)c4)c3)n1)[C@H](CCO)N(S(=O)C(C)(C)C)C2 (some centres undefined) | inactive
C[C@H](CO)N1C[C@H](C)[C@@H](CN(C)C(=O)Nc2ccc(-c3ccccc3)cc2)OCc2ccccc2-c2ccccc2C1=O | inactive
COCC#Cc1ccc2c(c1)O[C@@H](CN(C)C(=O)COC)[C@@H](C)CN([C@H](C)CO)S2(=O)=O | inactive
COCC#Cc1cnc2c(c1)C(=O)N([C@@H](C)CO)C[C@@H](C)[C@@H](CN(C)S(=O)(=O)c1ccccc1)O2 | inactive
C[C@H]1CN([C@@H](C)CO)C(=O)Cc2cc(NC(=O)Nc3ccc(F)cc3)ccc2O[C@H]1CN(C)Cc1ccc(C(F)(F)F)cc1 | active
Cc1cc(C(=O)Nc2cccc3c2O[C@H](CN(C)Cc2ccncc2)[C@H](C)CN([C@H](C)CO)C3=O)n(C)n1 | inactive
C[C@H](CO)N1C[C@H](C)[C@@H](CN(C)S(=O)(=O)c2ccc(F)cc2)Oc2ccc(NC(=O)Nc3cccc4ccccc34)cc2C1=O | inactive
C[C@H]1CN([C@@H](C)CO)C(=O)c2cc(NC(=O)Nc3ccccc3)ccc2O[C@@H]1CN(C)Cc1ccc(C(F)(F)F)cc1 | inactive
C[C@@H]1CN([C@H](C)CO)C(=O)c2cc(NC(=O)Cn3cnnn3)ccc2O[C@H]1CN(C)CC1CCCCC1 | inactive
C[C@@H]1CN([C@H](C)CO)C(=O)Cc2cc(NC(=O)Nc3ccc(C(F)(F)F)cc3)ccc2O[C@H]1CN(C)Cc1ccc(Oc2ccccc2)cc1 | active
C[C@H]1CN([C@@H](C)CO)S(=O)(=O)c2ccc(-c3ccncc3)cc2O[C@@H]1CN(C)C(=O)c1cccc(F)c1 | inactive
C[C@@H]1CN([C@H](C)CO)C(=O)c2cc(NS(=O)(=O)c3ccc(Cl)cc3)ccc2O[C@H]1CN(C)Cc1ccc(Oc2ccccc2)cc1 | active
C=C(NC(=O)C(=C)NC(=O)c1csc(C2=N[C@@H]3c4csc(n4)[C@@H]4NC(=O)c5csc(n5)[C@H](C(C)(O)[C@@H](C)O)NC(=O)[C@H]5CSC(=N5)/C(=C/C)NC(=O)[C@H]([C@@H](C)O)NC(=O)c5csc(n5)[C@]3(CC2)NC(=O)[C@@H](C)NC(=O)C(=C)NC(=O)[C@@H](C)NC(=O)[C@@H]([C@H](C)CC)N[C@H]2C=Cc3c([C@@H](C)O)cc(nc3[C@@H]2O)C(=O)O[C@H]4C)n1)C(N)=O (some centres undefined) | inactive
C[C@H]1CCCCO[C@H](CN(C)S(=O)(=O)c2cn(C)cn2)[C@@H](C)CN([C@@H](C)CO)C(=O)c2cc(NC(=O)Nc3ccc(C(F)(F)F)cc3)ccc2O1 | inactive
COc1ccc2c3c([nH]c2c1)[C@H](CO)N(Cc1ccncc1)C[C@]13CCN(CC1)Cc1ccc(cc1)-c1ccccn1 | inactive
COC(=O)[C@@H](Cc1ccc(-n2cc(-c3ccc(C(=O)NO)s3)nn2)cc1)N1CC2=C[C@H](C3CC3)n3c(=O)n(C)c(=O)n3[C@@H]2[C@H]1[C@H](O)Cc1ccccc1 | inactive
O=C(C[C@H]1C[C@@H]2c3cc(NC(=O)Nc4ccc(C(F)(F)F)cc4)ccc3O[C@@H]2[C@H](CO)O1)NCc1ccc(Cl)cc1 | inactive
Cc1noc(C)c1NC(=O)Nc1ccc2c(c1)C(=O)N([C@@H](C)CO)C[C@H](C)[C@@H](CN(C)Cc1ccc(C(=O)Nc3ccccc3N)cc1)O2 | inactive
Cc1ccc(S(=O)(=O)N(C)C[C@H]2Oc3ccc(NS(=O)(=O)c4c(C)noc4C)cc3CC(=O)N([C@H](C)CO)C[C@@H]2C)cc1 | inactive
COc1ccc(CN(C)C[C@H]2OCCCC[C@@H](C)Oc3ccc(NC(=O)Nc4ccccc4)cc3C(=O)N([C@H](C)CO)C[C@H]2C)cc1 | active
CC(C)C(=O)Nc1cccc(Cl)c1 | inactive
C[C@@H]1CN([C@H](C)CO)C(=O)c2cccc(NC(=O)C3CC3)c2O[C@H]1CN(C)S(=O)(=O)c1cn(C)cn1 | inactive
C[C@H](CO)N1C[C@H](C)[C@H](CN(C)S(=O)(=O)c2ccccc2)Oc2ccc(NC(=O)Cn3cnnn3)cc2CC1=O | inactive

SMILES | cytotoxicity call
C[C@@H]1CN([C@H](C)CO)C(=O)c2cc(NC(=O)Nc3ccc(C(F)(F)F)cc3)ccc2O[C@@H](C)CCCCO[C@H]1CN(C)S(=O)(=O)c1ccc(Cl)cc1 | inactive
COc1ccc(NC(=O)Nc2cccc3c2O[C@@H](CN(C)C(=O)Nc2ccc(C(F)(F)F)cc2)[C@H](C)CN([C@H](C)CO)C3=O)cc1 | inactive
Oc1ccc([C@@H]2C=CCC2)cc1 | inactive
C=CCC[C@H](Cc1ccc(F)cc1)C(=O)OC[C@H]1CCCN1C(=O)[C@H](CC=C)CC(=O)N(CCO)Cc1ccccc1 | inactive
Cc1ccc(S(=O)(=O)N(C)C[C@H]2Oc3ccc(NC(=O)Nc4ccc(C(F)(F)F)cc4)cc3C(=O)N([C@@H](C)CO)C[C@@H]2C)cc1 | inactive
C[C@H](CO)N1C[C@H](C)[C@H](CN(C)CC2CC2)OCCCC[C@H](C)Oc2ccc(NC(=O)Nc3cccc4ccccc34)cc2C1=O | inactive
C[C@H](CO)N1C[C@H](C)[C@@H](CN(C)Cc2ccc(C(F)(F)F)cc2)Oc2ccc(NC(=O)Nc3ccc(F)cc3)cc2CC1=O | active
CN(C)c1ccc(C(=C2C=CC(=[N+](C)C)C=C2)c2ccc(N(C)C)cc2)cc1.[Cl-] | active
CN1CCN(Cc2ccc(NC(=O)Nc3ccc(Oc4cc(NC(=O)C5CC5)ncn4)cc3)cc2C(F)(F)F)CC1 | active
Clc1ccc(COC(Cn2ccnc2)c2ccc(Cl)cc2Cl)c(Cl)c1.O=[N+]([O-])O (centres undefined) | inactive
NNC(=O)c1cc2ccccc2[nH]1 | inactive
Cc1noc(C)c1NC(=O)Nc1ccc2c(c1)CC(=O)N([C@H](C)CO)C[C@H](C)[C@H](CN(C)C(=O)NC(C)C)O2 | inactive
C[C@@H]1CN([C@H](C)CO)C(=O)Cc2cc(NC(=O)Nc3ccc(F)cc3)ccc2O[C@H]1CN(C)Cc1ccc(Cl)c(Cl)c1 | active
COc1ccc(CN(C)C[C@@H]2OCCCC[C@@H](C)Oc3ccc(NC(=O)NC(C)C)cc3C(=O)N([C@H](C)CO)C[C@H]2C)cc1 | inactive
C[C@H](CO)N1C[C@H](C)[C@H](CN(C)S(C)(=O)=O)Oc2ccc(NC(=O)Nc3ccc(F)cc3)cc2CC1=O | inactive
C[C@H](CO)N1C[C@H](C)[C@@H](CN(C)CC2CCOCC2)Oc2cc(C#Cc3ccccc3F)ccc2S1(=O)=O | inactive
CNC(=O)CN1CCO[C@H]2CN(C(=O)c3cnccn3)C[C@@H]21 | inactive
C[C@H](CO)N1C[C@H](C)[C@@H](CN(C)Cc2ccc3c(c2)OCO3)Oc2ccc(NC(=O)Nc3ccc(C(F)(F)F)cc3)cc2C1=O | active
COc1ccc(CN(C)C[C@@H]2OCCCC[C@@H](C)Oc3ccc(NC(=O)c4ccccc4)cc3C(=O)N([C@@H](C)CO)C[C@@H]2C)cc1 | inactive
O=C(NCCO)c1cc2ccccc2oc1=O | inactive
C[C@@H]1CCCCO[C@@H](CN(C)S(=O)(=O)c2ccccc2)[C@H](C)CN([C@@H](C)CO)C(=O)c2cc(NC(=O)Nc3ccc(C(F)(F)F)cc3)ccc2O1 | inactive
C[C@H]1CCCCO[C@H](CN(C)C(=O)Nc2ccc3c(c2)OCO3)[C@@H](C)CN([C@@H](C)CO)C(=O)c2cc(NC(=O)CCC(F)(F)F)ccc2O1 | inactive
CC(=O)N1Cc2cc(C(=O)NCC(F)(F)F)nc(-c3cccc(-c4cc5ccccc5o4)c3)c2[C@H]1CCO | inactive
